This is a sample that favours compounds with a hit; in the whole collection about 3.5% have one here.
TEAD-YAP block – TEAD-YAP interaction inhibition, primary screen, TEAD-YAP interaction inhibitor project, luminescence, HEK-TIYL cells | 640,000 tested, 1.4% active | AID 1259422, 2018 | inhibition, % at 9.12 µM | TEAD-Gal4/YAP UAS-luciferase luminescence; in the data active means inhibition above about 32%;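 further: 0% = median of test compound wells and 100% = reference inhibitor wells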
GPR151 ag – activators of human GPR151, primary screen, cell-based, PathHunter beta-arrestin, luminescence. activation, % at 11.2 µM. PathHunter beta-arrestin GPR151 cells. 650,000 tested, 1% active. G-protein coupled receptor 151 (Homo sapiens), Q8TDV0; in the data active means activation above about 4.9%;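 further: 0% = median of compound wells and 100% = cells with positive control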
Target sequence (Q8TDV0 whole entry, looked up): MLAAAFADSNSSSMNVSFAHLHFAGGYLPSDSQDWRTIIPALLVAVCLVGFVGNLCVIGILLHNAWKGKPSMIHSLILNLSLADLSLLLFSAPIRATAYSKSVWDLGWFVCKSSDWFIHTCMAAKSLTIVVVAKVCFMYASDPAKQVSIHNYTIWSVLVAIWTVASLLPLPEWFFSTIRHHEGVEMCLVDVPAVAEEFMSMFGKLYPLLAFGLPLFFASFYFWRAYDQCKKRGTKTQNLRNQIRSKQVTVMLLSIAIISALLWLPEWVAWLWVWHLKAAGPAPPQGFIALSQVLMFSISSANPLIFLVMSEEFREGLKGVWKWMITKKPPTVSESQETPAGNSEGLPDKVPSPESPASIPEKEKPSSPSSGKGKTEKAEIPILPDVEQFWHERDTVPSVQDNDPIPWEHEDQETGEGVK
FBW7 activator – FBW7 E3 ligase activators, primary screen, biochemical, AlphaScreen, human | F-box/WD repeat-containing protein 7 (Homo sapiens), Q969H0 | AlphaScreen FBW7–phospho-cyclin E peptide binding, activator screen | normalized activity (activation), % at 26.1 µM | 650,000 tested, 0.13% active; in the data active means normalized activity above about 1.9%;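 further: purified mutant Fbw7 with reduced substrate affinity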
MITF inh – MITF inhibitors, primary screen, biochemical, AlphaScreen, human; inhibition, % at 2.6 µM; 650,000 tested, 0.91% active; Microphthalmia-associated transcription factor (Homo sapiens), O75030; AlphaScreen MITF homodimerization, bead proximity signal; in the data active means inhibition above about 50%;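 further: 0% = vehicle wells with protein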
An asterisk follows results filed as active.

SMILES	TEAD-YAP block	GPR151 ag	FBW7 activator	MITF inh
Cc1cccc(OCCOC(=O)c2ccc(S(C)(=O)=O)c([N+](=O)[O-])c2)c1	38*	0	0	7
COc1ccc(CC(=O)Nc2cccc(-c3ccc(N4CCOCC4)nn3)c2)cc1OC	34*	-7	0	-4
COc1ccc(-c2nc(C(N)=O)c3[nH]c(=O)n(-c4cccc(C)c4)c3n2)cc1O	64*	-1	0	11
CCOc1cc([N+](=O)[O-])ccc1NC(=O)CC1Sc2ccccc2NC1=O (configuration not stated)	58*	0	0	4
COc1ccc(S(=O)(=O)Nc2cccc(-c3ccc(N4CCCCC4)nn3)c2)cc1C	46*	-3	0	-10
COc1cc(C(=O)Nc2ccccc2-c2nc3ccccc3s2)cc(OC)c1OC	53*	-1	0	-3
Cc1ccc(/C=C/c2ccc(N(C)C)cc2)[n+](C)c1	70*	1	-1	9
CC(=O)c1ccc(NC(=O)Nc2cccc(C(=O)O)c2)cc1	51*	4	0	-1
CCCCOc1ccc(C(=O)N/C(=C\c2ccco2)C(=O)OC)cc1	-3	0	0	10
CC(C)CNc1nccn2c(-c3ccoc3)cnc12	-39	0	0	18
CCn1c(SCC(=O)Nc2cccc([N+](=O)[O-])c2)nnc1-c1ccccc1O	32*	0	0	-3
COc1ccc(-n2nnnc2SCc2ccc(Cl)cc2)cc1	53*	-1	0	14
COc1cc(C)ccc1OCCOCCOc1cccc(C=O)c1	-39	0	0	7
CCOC(=O)N1CCc2c(sc3c2C(=O)NC(/C=C\c2ccccc2)N3)C1 (configuration not stated)	51*	1	0	-10
CCOCCCNc1nc2ccccc2n2nnnc12	-15	-1	0	7
O=C(Nc1nc(-c2ccc(S(=O)(=O)N3CCCCCC3)cc2)cs1)c1cccs1	-1	0	0	5
CC1=C(C(=O)OCCc2ccccc2)C(c2cccc(Cl)c2)C2=C(CCCC2=O)N1 (configuration not stated)	8	1	0	17
CCOc1ccc(Br)cc1C(=O)N/N=C/c1ccc2c(c1)OCO2	33*	-1	0	7
CCOc1ccc(S(=O)(=O)/N=C2\C=CC(=O)c3ccccc32)cc1	0	1	0	-8
COc1ccc(C(=O)Nc2ccccc2)cc1S(=O)(=O)N1CCCc2ccccc21	19	-1	0	32
CC(=O)N1CCOc2cc(S(=O)(=O)N3CCCc4ccccc43)ccc21	7	1	0	4
CCCCC(=O)NC(c1ccccc1)c1ccc2cccnc2c1O (configuration not stated)	9	-2	-1	41
CCOc1ccc2nc(N3CCC(C(=O)Nc4cccc(C(C)=O)c4)CC3)sc2c1	69*	1	1	19
CC(=O)NC(c1ccc2c(c1)OCO2)c1cc([N+](=O)[O-])c2cccnc2c1O (configuration not stated)	-3	0	-1	68*
CCN1CCN(CCOc2cccc3ccccc23)CC1	14	0	0	-17
SMILES	TEAD-YAP block	GPR151 ag	FBW7 activator	MITF inh
Nc1ccc(C(=O)Nc2cccc(O)c2)cc1	59*	-5	0	20
CC(C)n1cnc2c(NCc3nc4ccccc4[nH]3)nc(Nc3ccncn3)nc21	86*	3	0	-8
c1ccc(-c2cn3nc4c(nc3n2)CCCC4)cc1	85*	-9	0	3
COCCNC(=O)c1ccc(CNC(=O)c2ccc3c(c2)OCO3)cc1	-8	-1	0	9
O=C(/C=C/c1ccco1)OCC(=O)N1CCCC1	3	3	0	17
Oc1ccc(Br)cc1/C=N\Nc1nc2ccccc2[nH]1	65*	0	0	11
COc1cccc(N2C(=O)c3ccc(C(=O)Nc4cccc(O)c4)cc3C2=O)c1	5	-6	1	1
COc1ccc(S(=O)(=O)Nc2cc(OC)c(Cl)cc2OC)cc1	64*	1	1	14
Cc1nc2ccccn2c1Sc1ccc([N+](=O)[O-])cc1[N+](=O)[O-]	-2	1	0	9
COc1cc(/C=C2\SC(NC(C)=O)=NC2=O)cc(OC)c1OC	-7	-1	0	-13
COc1cc(Nc2ncnc3c2c(-c2ccccc2)cn3-c2ccc(C)c(Cl)c2)cc(OC)c1OC	4	3	0	-1
O=S(=O)(c1ccc(Cl)cc1)N1CCN(Cc2ccc(O)c3ncccc23)CC1	66*	2	-1	4

From PubChem BioAssay
